The source of these data is the supplement of paper PMC10646978.

Each structure is given as a SMILES string. ± gives the standard deviation.

Settings in all cases: modulator concentration 10 µM
Test [1] relates to RAW-Dual (murine macrophage reporter line). Put plainly: NF-kB reporter (SEAP) activity fold change vs agonist alone; higher = enhanced NF-kB activity. The procedure, abridged:
(§1)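 Compound reached 10 μM final in each well by pin transfer, onto RAW-Dual murine macrophage reporter cells seeded at 50 000 per well in 384-well plates. After 1 hour at 37 °C, the cells were stimulated overnight with a PRR agonist. SEAP in the supernatant was read with QUANTI-Blue at 620 nm absorbance for NF-κB, and Lucia luciferase was read with QUANTI-Luc luminescence for IRF. Each signal was turned into fold change against the mean agonist-only control on the same plate, and two replicate plates were averaged with propagated errors.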

Test [2] shares this test system. Nature of the test: IRF reporter (Lucia luciferase) activity fold change vs agonist alone; higher = enhanced IRF activity. The gist of the method:
as §1

The test system is the same in test [3]. Nature of the test: viability score (confluency relative to resting cells, overnight) (fraction); higher = more viable, active = viable (0.7 or more). The procedure, abridged:
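In 384-well plates, RAW-Dual macrophages received compound at a final 10 μM overnight. Two confluency masks were then made with IncuCyte software from IncuCyte images of all imaged wells. The viability score is defined as confluency relative to resting cells. Passing the cutoff required both masks to lie above 70% of resting cells.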

[4] abbreviates: agonist: CpG ODN 1826 0.5 ug/mL.

For `CCCOc1ccc(C(=O)OCCN(CC)CC)cc1N.Cl`, the NF-kB reporter is 0.857 ± 0.14 in test [1] (setting [4]), 1.03 ± 0.1 in test [1] (agonist: LPS 0.1 ug/mL) and 0.928 ± 0.077 in test [1] (agonist: MPLA […]). For the same compound, the IRF reporter in test [2] (agonist: 3'3'-cGAMP 10 ug/mL) amounted to 1.01 ± 0.044; in test [2] (agonist: LPS 0.1 ug/mL) it was 1.2 ± 0.19; in test [2] (agonist: MPLA […]), 1.44 ± 0.15. In test [3], the viability score was 1 (active).
As to `O=c1c(O)c(-c2ccccc2)oc2cc(O)ccc12`, the NF-kB reporter in test [1] (setting [4]) came to 1.21 ± 0.34; in test [1] (agonist: LPS 0.1 ug/mL) it was 1.37 ± 0.084; in test [1] (agonist: MPLA […]), 1.43 ± 0.15. Moreover, the IRF reporter is 0.764 ± 0.026 in test [2] (agonist: 3'3'-cGAMP 10 ug/mL), 0.947 ± 0.12 in test [2] (agonist: LPS 0.1 ug/mL) and 0.789 ± 0.077 in test [2] (agonist: MPLA […]). In test [3], the viability score is 1 (active).
As to `CCOC(=O)[C@H](CCc1ccccc1)N[C@@H](C)C(=O)N1CCC[C@H]1C(=O)O.O=C(O)/C=C\C(=O)O`, the NF-kB reporter in test [1] (setting [4]) was determined as 1.05 ± 0.09; in test [1] (agonist: LPS 0.1 ug/mL), 1.01 ± 0.11; in test [1] (agonist: MPLA […]), 1 ± 0.054. The IRF reporter in test [2] (agonist: 3'3'-cGAMP 10 ug/mL) was determined as 1.01 ± 0.085; in test [2] (agonist: LPS 0.1 ug/mL) it was 0.916 ± 0.04; in test [2] (agonist: MPLA […]), 0.868 ± 0.2. Further, the viability score in test [3] was 1 (active).
For `COc1ccc2cc(Br)ccc2c1CC(=O)O`, the NF-kB reporter stood at 0.759 ± 0.06 in test [1] (setting [4]), 0.954 ± 0.045 in test [1] (agonist: LPS 0.1 ug/mL) and 1.01 ± 0.087 in test [1] (agonist: MPLA […]). For the same compound, the values for the IRF reporter in test [2] (agonist: 3'3'-cGAMP 10 ug/mL), in test [2] (agonist: LPS 0.1 ug/mL) and in test [2] (agonist: MPLA […]) were 0.918 ± 0.043, 1.29 ± 0.076 and 1.33 ± 0.19, respectively. The viability score in test [3] is 1.02 (active).
In the case of `O=C(CSc1nc(-c2ccccc2)c(-c2ccccc2)[nH]1)N1CCOCC1`, the results for the NF-kB reporter in test [1] (setting [4]), in test [1] (agonist: LPS 0.1 ug/mL) and in test [1] (agonist: MPLA […]) were 1.05 ± 0.32, 1.08 ± 0.16 and 1.05 ± 0.1, respectively. Moreover, the IRF reporter came to 0.897 ± 0.032 in test [2] (agonist: 3'3'-cGAMP 10 ug/mL), 1.28 ± 0.17 in test [2] (agonist: LPS 0.1 ug/mL) and 1.32 ± 0.17 in test [2] (agonist: MPLA […]). Besides, the viability score in test [3] was 0.996 (active).
Consider `CCCc1nc2c(C)cc(-c3nc4ccccc4n3C)cc2n1Cc1ccc(-c2ccccc2C(=O)O)cc1`, for which the NF-kB reporter in test [1] (setting [4]) came out at 1.29 ± 0.18; in test [1] (agonist: LPS 0.1 ug/mL), 1.16 ± 0.29; in test [1] (agonist: MPLA […]), 0.99 ± 0.073. Further, the figures for the IRF reporter in test [2] (agonist: 3'3'-cGAMP 10 ug/mL), in test [2] (agonist: LPS 0.1 ug/mL) and in test [2] (agonist: MPLA […]) were 0.997 ± 0.032, 1.49 ± 0.28 and 1.06 ± 0.11, respectively. In addition, in test [3], the viability score is 0.993 (active).
In the case of `O=C1c2ccccc2C(=O)C1c1ccccn1`, the NF-kB reporter was determined as 0.912 ± 0.069 in test [1] (setting [4]), 1.08 ± 0.087 in test [1] (agonist: LPS 0.1 ug/mL) and 0.993 ± 0.021 in test [1] (agonist: MPLA […]). Further, the figures for the IRF reporter in test [2] (agonist: 3'3'-cGAMP 10 ug/mL), in test [2] (agonist: LPS 0.1 ug/mL) and in test [2] (agonist: MPLA […]) were 0.897 ± 0.055, 0.976 ± 0.075 and 0.95 ± 0.091, respectively. The viability score in test [3] is 0.987 (active).
Regarding `Cc1cn2c(nc1=O)OC1C(O)C(CO)OC12` (stereo not given), the NF-kB reporter in test [1] (setting [4]) was 1.01 ± 0.08; in test [1] (agonist: LPS 0.1 ug/mL), 1.02 ± 0.075; in test [1] (agonist: MPLA […]) it was 0.953 ± 0.091. Also, the IRF reporter in test [2] (agonist: 3'3'-cGAMP 10 ug/mL) stood at 1.02 ± 0.048; in test [2] (agonist: LPS 0.1 ug/mL), 1.29 ± 0.2; in test [2] (agonist: MPLA […]), 1.44 ± 0.4. In test [3], the viability score was 1.03 (active).
`NC(CO)(CO)CO.O=C(c1ccccc1)c1ccc2n1CCC2C(=O)O` (stereo not given): the NF-kB reporter in test [1] (setting [4]) worked out at 0.916 ± 0.18; in test [1] (agonist: LPS 0.1 ug/mL) it was 1.05 ± 0.087; in test [1] (agonist: MPLA […]) it was 0.977 ± 0.14. For the same compound, the IRF reporter in test [2] (agonist: 3'3'-cGAMP 10 ug/mL) is 0.933 ± 0.032; in test [2] (agonist: LPS 0.1 ug/mL) it was 1.07 ± 0.2; in test [2] (agonist: MPLA […]), 1.15 ± 0.19. Besides, the viability score in test [3] was 1.01 (active).
On to `CSc1cc(C=NO)c(SC)s1`, for which the NF-kB reporter in test [1] (setting [4]) turned out to be 0.874 ± 0.08; in test [1] (agonist: LPS 0.1 ug/mL) it was 0.799 ± 0.1; in test [1] (agonist: MPLA […]) it was 0.886 ± 0.085. For the same compound, the IRF reporter in test [2] (agonist: 3'3'-cGAMP 10 ug/mL) worked out at 0.713 ± 0.043; in test [2] (agonist: LPS 0.1 ug/mL), 0.975 ± 0.15; in test [2] (agonist: MPLA […]), 1.01 ± 0.27. Also, the viability score in test [3] is 0.285 (inactive).
For `COc1cc(C2CC3CC2C(C)C3(C)C)ccc1O` (stereo not given), the figures for the NF-kB reporter in test [1] (setting [4]), in test [1] (agonist: LPS 0.1 ug/mL) and in test [1] (agonist: MPLA […]) were 0.638 ± 0.098, 0.716 ± 0.052 and 0.773 ± 0.078, respectively. Besides, the IRF reporter turned out to be 0.926 ± 0.031 in test [2] (agonist: 3'3'-cGAMP 10 ug/mL), 1.01 ± 0.14 in test [2] (agonist: LPS 0.1 ug/mL) and 1.34 ± 0.22 in test [2] (agonist: MPLA […]). For the same compound, the viability score in test [3] is 1.01 (active).
On to `O=C(c1ccc(I)cc1)N(C1CCCCC1)C1CCCCC1`, for which the NF-kB reporter in test [1] (setting [4]) came to 0.976 ± 0.1; in test [1] (agonist: LPS 0.1 ug/mL), 1.03 ± 0.099; in test [1] (agonist: MPLA […]) it was 1.09 ± 0.056. Besides, the values for the IRF reporter in test [2] (agonist: 3'3'-cGAMP 10 ug/mL), in test [2] (agonist: LPS 0.1 ug/mL) and in test [2] (agonist: MPLA […]) were 0.832 ± 0.044, 1.02 ± 0.13 and 1.18 ± 0.3, respectively. Also, the viability score in test [3] is 0.997 (active).
Turning to `NC12CC3CC(CC(C3)C1)C2`, the NF-kB reporter in test [1] (setting [4]) is 1.19 ± 0.31; in test [1] (agonist: LPS 0.1 ug/mL) it was 1.09 ± 0.066; in test [1] (agonist: MPLA […]) it was 1.01 ± 0.087. For the same compound, the IRF reporter in test [2] (agonist: 3'3'-cGAMP 10 ug/mL) stood at 0.874 ± 0.061; in test [2] (agonist: LPS 0.1 ug/mL) it was 1.13 ± 0.15; in test [2] (agonist: MPLA […]) it was 1.06 ± 0.2. For the same compound, the viability score in test [3] was 0.999 (active).
`CCC(c1ccc(O)cc1)C(CC)c1ccc(O)cc1` (stereo not given) [Prestw-699]: the NF-kB reporter came to 0.567 ± 0.043 in test [1] (setting [4]), 0.883 ± 0.068 in test [1] (agonist: LPS 0.1 ug/mL) and 1.02 ± 0.1 in test [1] (agonist: MPLA […]). Moreover, the results for the IRF reporter in test [2] (agonist: 3'3'-cGAMP 10 ug/mL), in test [2] (agonist: LPS 0.1 ug/mL) and in test [2] (agonist: MPLA […]) were 0.75 ± 0.13, 0.84 ± 0.11 and 1.06 ± 0.16, respectively. Also, the viability score in test [3] is 0.181 (inactive).
For `Cl.Cn1cc(C(=O)[C@@H]2CCc3nc[nH]c3C2)c2ccccc21`, the NF-kB reporter came out at 0.806 ± 0.078 in test [1] (setting [4]), 0.83 ± 0.11 in test [1] (agonist: LPS 0.1 ug/mL) and 0.878 ± 0.027 in test [1] (agonist: MPLA […]). The results for the IRF reporter in test [2] (agonist: 3'3'-cGAMP 10 ug/mL), in test [2] (agonist: LPS 0.1 ug/mL) and in test [2] (agonist: MPLA […]) were 0.906 ± 0.056, 0.973 ± 0.11 and 1.01 ± 0.078, respectively. For the same compound, the viability score in test [3] is 0.997 (active).
